# Screens: PubChem BioAssay, National Center for Advancing Translational Sciences (NCATS)
# Only some compounds are listed: those with a hit (about 2.6% of all), similar ones and a draw of the others.
# Cruzain noTriton – qHTS Assay for Promiscuous and Specific Inhibitors of Cruzain (without detergent). purified cruzain, Z-FR-AMC fluorescence, no detergent. Potency, µM, for the others: max response, negative = inhibition, hits mostly inhibitors. 200,000 compounds, 2.3% hits. AID 1476, 2009;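 further: plate controls were enzyme without inhibitor for no effect and buffer without enzyme for full effect; nearly all actives have a fitted effect of over 40% in size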
# Target sequence (P25779 123-467 limits assumed): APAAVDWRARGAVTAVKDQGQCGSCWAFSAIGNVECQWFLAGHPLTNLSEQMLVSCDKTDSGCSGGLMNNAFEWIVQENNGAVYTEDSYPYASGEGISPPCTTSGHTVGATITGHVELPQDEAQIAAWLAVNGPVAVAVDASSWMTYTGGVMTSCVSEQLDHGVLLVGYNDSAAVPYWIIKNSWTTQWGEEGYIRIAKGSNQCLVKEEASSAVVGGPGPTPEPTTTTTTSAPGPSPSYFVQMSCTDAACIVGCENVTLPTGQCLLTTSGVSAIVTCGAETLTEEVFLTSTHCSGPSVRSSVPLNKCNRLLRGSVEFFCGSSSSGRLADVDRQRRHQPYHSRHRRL
#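 Purified cruzain at 1.5 nM, pre-incubated 15 min with compound at room temperature in 100 mM sodium acetate pH 5.5, 5 mM DTT, 0.00005% Triton X-100. Reaction started with 2 uM Z-FR-AMC; AMC fluorescence increase over 60 s gives rate.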
# Cruzain inh Det – qHTS Assay for Promiscuous and Specific Inhibitors of Cruzain (with detergent); Potency, µM, for inactives: max response, negative = inhibition, actives largely listed as inhibitors; Cruzipain (Trypanosoma cruzi), P25779; purified cruzain, Z-FR-AMC fluorescence, 0.01% Triton; 200,000 compounds, 0.43% hits; AID 1478, 2009;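 further: plate controls were neutral wells for no effect and buffer without enzyme for full effect; nearly all actives have a fitted effect of over 40% in size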
#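 Detergent-containing run (0.01% Triton X-100) in acetate buffer pH 5.5 with 5 mM DTT: enzyme at 1.5 nM final, 15 min compound preincubation at room temperature, then 2 uM Z-FR-AMC substrate. Activity taken as 60 s fluorescence increase at 360/450 nm.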
# Numbers without * were called inactive; ? = inconclusive; ! = not active in a repeat. The call rests on the fitted dose curve; in most records, active means well fitted curve in the direction sought with a large enough effect; inconclusive means small, poorly fitted or top-dose-only effect, or another doubt; inactive means no such curve, though single readings can be large; an effect the other way counts as inactive or inconclusive. Potency means the concentration at half of the fitted maximal effect.
SMILES,Cruzain noTriton,Cruzain inh Det
CCN(CC)C(=O)C(C)N(C#N)c1nc(C)cc(C)n1 (stereo not given),-1.0%,-0.2%
COc1ccc2[nH]c(=O)c(COC(=O)c3cccs3)cc2c1,-5.3%,-4.2%
Cc1nc(Nc2ccc(Cl)cc2Cl)sc1C(=O)Nc1ccccc1,-7.7%,-5.4%
COc1cccc(/C=N/NC(=O)CC2C(=O)NN=C2C)c1OC (stereo not given),-0.1%,-10.2%
CCCn1c(SCC(=O)N2N=C3/C(=C/c4ccc(OC)cc4)CCCC3C2c2ccc(OC)cc2)n[nH]c1=O (stereo not given),14.9%,-11.1%
COc1ccccc1CNC(=O)CCCn1nc(C)c2sc3ccccc3c2c1=O,10µM*,-3.7%
Cc1cccc(-c2nc(SCCCOc3cc(C)c(Cl)c(C)c3)n3[nH]c(=O)cc3n2)c1,-1.1%,-0.6%
CCOc1ccc(C2=NNC(c3cccs3)=Nc3ccc(OC)cc32)cc1,?,-12.1%
CCC(c1nnnn1CCc1ccccc1)N(Cc1ccco1)Cc1cc2cccc(C)c2[nH]c1=O (stereo not given),-9.1%,-1.7%
COc1ccc(OC)c(NC(=O)CSc2nc3ccccc3cc2Cc2ccccc2)c1,20µM*,2.1%
O=C(COc1ccc(-c2nnco2)cc1)NCc1ccccc1Cl,18.2%,-4.1%
CCSc1nnc(NC(=O)COc2cccc3ccccc23)s1,12.6µM*,-8.0%
CC(C)CN(CCOc1cccc(N2C(=O)C3=C(CCCC3)C2=O)c1)CC(C)C,-23.9%,-12.8%
Cc1cc(C)cc(OCCSc2nc(-c3cccs3)nc3cc(=O)[nH]n23)c1,5.8%,-0.2%
Nc1ccc(C2=Nc3cccc4cccc(c34)N2)cc1,3.16µM*,-19.8%
Cc1ccc2c(c1)[nH]c1c(=O)n(CCC3=CCCCC3)cnc12,20µM*,4.5%
Cc1ccc2nc3c(cc(C(=O)NC4CCCC4)c(=N)n3C(C)C)c(=O)n2c1,17.0%,-13.5%
CCC(NC(=O)C1(C)CC1(Br)Br)c1ccc(C)cc1 (stereo not given),7.0%,-3.3%
C=CCSc1nc(C)c(CC(=O)OCCCC)c(=O)[nH]1,-0.2%,5.5%
O=C(CC1Sc2ccccc2NC1=O)OCc1cc(=O)oc2cc(O)ccc12 (stereo not given),?,-15.4%
COc1ccc(N=C2C(=Nc3ccc(OC)cc3)N(c3ccc(OC)cc3)C(=S)N2c2ccccc2)cc1,?,-0.3%
CCC1(C)Cc2ccccc2-c2c1c(=O)n(Cc1ccccc1)c1nnnn21 (stereo not given),?,4.8%
Cc1ccc(N=Nc2c(N)[nH]n3c(=O)cc(-c4ccccc4)nc23)cc1,-20.3%,-6.2%
O=c1oc2ccccc2cc1-c1csc(Nc2nc3c(F)cccc3s2)n1,31.6µM*,-3.3%
CCOc1cc(/C=C(/C#N)C(=O)Nc2ccc(O)cc2)cc(Br)c1O,-13.4%,-1.5%
SMILES,Cruzain noTriton,Cruzain inh Det
COc1ccc(C2c3cccn3CCN2S(=O)(=O)c2ccc([N+](=O)[O-])cc2)cc1 (stereo not given),25.1µM*,-3.2%
COC(=O)C(Cc1ccccc1)NC(=O)C(CC(C)C)NC(=O)OC(C)(C)C (stereo not given),31.6µM*,15.8µM*
COc1ccc(C2Nc3ccccc3C(=O)N2Cc2ccco2)cc1COc1ccc([N+](=O)[O-])cc1 (stereo not given),?,0.3%
CCc1ccc(NC(=O)CSc2ccc(-c3ccccn3)nn2)cc1,-5.5%,-1.9%
Cc1ccc(N=C2C(=S)N(c3ccc(C)cc3)C(=N)N2/N=C/c2ccc(Cl)cc2)cc1,3.16µM*,-4.4%
COc1ccc(NC(=O)COCc2cc(-c3cccs3)on2)cc1,3.8%,-5.1%
Cc1ccc(CN(c2ccc(C(=O)N3CCc4ccccc4C3)cc2)S(C)(=O)=O)cc1,?,-3.4%
O=S(=O)(Nc1ccc2oc3c(c2c1)CCCC3)c1cc(Cl)ccc1Cl,31.6µM*,-3.1%
Cc1ccccc1NC(=O)c1ccc(N/N=C/c2ccccc2O)c([N+](=O)[O-])c1,10µM*,0.4%
CC(C)(C)C(=O)NC(=S)Nc1cc(C(F)(F)F)ccc1N1CCOCC1,-0.8%,-12.3%
COCCCN=C1NN=C(c2cc(C)n(-c3ccccc3)c2C)CS1,-4.6%,-6.9%
CCc1ccc(Cn2nnc(C(=O)Nc3ccc(OC)cc3OC)c2N)cc1,25.1µM*,1.9%
O=C1CC(N(CCc2ccccc2)C(=S)Nc2cc(Cl)ccc2Cl)C(=O)N1c1c(Cl)cccc1Cl (stereo not given),12.6µM*,0.8%
O=C(N=Nc1c(O)n(Cc2ccccc2)c2ccccc12)c1ccc(O)cc1,?,-2.7%
Cc1ccc(NC(=O)Cn2c(O)c(N=NC(=O)c3cc4ccccc4cc3O)c3ccccc32)cc1,10µM*,-9.2%
Cc1ccc(Cl)cc1Nc1sc(C(=O)c2ccccc2)c(N)c1S(=O)(=O)c1ccccc1,?,-2.4%
Cc1ccc2[nH]c3c(=O)n(CCC4=CCCCC4)cnc3c2c1,-20.0%,0.3%
COc1ccc(-c2c3c(nc4sc5c(=O)[nH]c(C)nc5c24)CCC3)cc1,-27.0%,2.0%
COc1ccc(-c2csc(N(Cc3ccccc3)C(=O)COc3ccc(Cl)cc3)n2)cc1,6.31µM*,1.4%
COn1c2c(c3c4nonc4ccc31)CCCC2,-3.2%,-9.2%
O=C(COC(=O)CNC(=O)c1ccccc1F)Nc1ccc2c(c1)OCCO2,3.16µM*,8.91µM*
COc1ccccc1NC(=O)c1ccc(CN(c2cc(Cl)ccc2C)S(=O)(=O)c2ccccc2)cc1,12.6µM*,-0.3%
O=C(Nc1nc(-c2ccc3ccccc3c2)cs1)C1CCN(S(=O)(=O)c2cccs2)CC1,3.16µM*,-2.2%
C=CCOc1cccc(/C=N/NC(=O)C(=O)NCc2ccco2)c1,?,4.7%
O=C1/C(=C\c2ccco2)SC(=S)N1Cc1ccccc1,-16.5%,-29.1%
SMILES,Cruzain noTriton,Cruzain inh Det
CCCn1c(CCNC(=O)c2cccs2)nc2ccccc21,15.2%,15.8µM*
O=C(CN1C(=O)C2(SCC(=O)N2c2ccc(F)c(F)c2)c2ccccc21)Nc1cccc(Cl)c1 (stereo not given),?,-5.9%
CCOc1ccc2c(c1)sc(N)[n+]2Cc1cc(C)cc2cccnc12,1.0%,-10.3%
O=S(=O)(N/N=C1/CC(c2ccccc2)Oc2ccccc21)c1ccc(Br)cc1 (stereo not given),?,-3.1%
COc1ccc2c(c1OC)C(Cc1ccccc1)N1CCc3cc4c(cc3C1=C2)OCO4 (stereo not given),12.5%,-1.2%
CC(/C=C/c1ccc(O)cc1)=N/O,7.94µM*,22.4µM*
Cc1ccc(S(=O)(=O)N2CCCc3cc(NC(=O)c4ccc(C(C)(C)C)cc4)ccc32)cc1,3.16µM*,4.3%
COc1ccc(Br)c(C(=O)Nc2cc3c(cc2N2CCOCC2)n(C)c(=O)n3C)c1,-2.4%,-1.0%
COc1ccc(C2CC(=O)N3CN(C4CCCCC4)CSC3=C2C#N)cc1 (stereo not given),12.0%,20µM*
CCc1ccccc1NC(=O)c1ccc(NCCc2ccccc2)c([N+](=O)[O-])c1,-3.9%,-4.1%
CSc1nc2sc3c(c2c(=O)n1-c1ccc(C)c(Cl)c1)CCN(C(C)=O)C3,-1.0%,-0.1%
